Assay outcomes deposited in PubChem BioAssay by Broad Institute.
PDI turbidity – blocks human protein disulfide isomerase activity | P07237 | PDI insulin aggregation turbidity, A650, 90 min | inhibition, % at 10 µM | hit rate 0.052% among 350,000 | AID 588391;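 active = mean inhibition across replicates of 30% or more, whatever share of single replicates reach that level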
Vif inh – HIV Vif inhibition. inhibition, % at 7.49 µM. AID 602346. hit rate 0.35% among 340,000. HEK293T cells, Vif self-association by quenched fluorescence, imaging, 24 h; in the data active = inhibition above about 50%, passing the limit was not always enough
Glyco luc inh – N-linked glycosylation inhibition; D54 ERlucT glycosylation luciferase reporter, 24 h; percent of 100 nM tunicamycin response; reporter increase, % at 12.5 µM; hit rate 0.23% among 360,000;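 active = mean luciferase reporter signal, scaled so untreated is 0 and the glycosylation-blocking control 100, at or above a set limit in every replicate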;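 note: luciferase carries N-glycosylation sites so blocking glycosylation raises the light; 0% = median of neutral control wells and 100% = median of 100 nM tunicamycin wells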
ERp5 inh – ERp5 (human) disulfide isomerase inhibition; ERp5 insulin aggregation, absorbance 650 nm, 90 min; AID 651711; hit rate 0.05% among 350,000; inhibition, % at 9.99 µM;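 active = mean replicate inhibition above about 25%, with every replicate also reaching it, limit read from the data, passing the limit was not always enough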
Target sequence (Q15084 whole entry, looked up): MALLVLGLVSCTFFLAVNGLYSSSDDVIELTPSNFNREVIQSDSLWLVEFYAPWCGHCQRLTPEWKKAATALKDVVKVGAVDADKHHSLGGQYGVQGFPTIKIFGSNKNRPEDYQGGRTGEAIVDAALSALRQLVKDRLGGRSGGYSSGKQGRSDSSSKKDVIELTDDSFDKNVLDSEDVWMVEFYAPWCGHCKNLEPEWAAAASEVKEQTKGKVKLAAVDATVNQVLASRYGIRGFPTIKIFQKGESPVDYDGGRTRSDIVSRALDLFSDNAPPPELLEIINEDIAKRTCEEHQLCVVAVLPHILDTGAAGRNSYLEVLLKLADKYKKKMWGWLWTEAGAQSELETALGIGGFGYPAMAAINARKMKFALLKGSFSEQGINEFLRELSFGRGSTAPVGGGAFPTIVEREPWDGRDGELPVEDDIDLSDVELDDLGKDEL
PvdQ acylase – blocks Pseudomonas aeruginosa PvdQ acylase activity. purified PvdQ acylase, fluorescence plate reader. inhibition, % at 10 µM. hit rate 0.063% among 340,000. AID 488965; in the data active = inhibition above about 30%, passing the limit was not always enough;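 note: 0% = vehicle neutral wells and 100% = reference inhibitor wells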
The depositor's hits bear a star. Shown are actives, neighbours in structure and some others; about 0.56% of the full set was active somewhere.

For Cc1cc(C)c(C)c(S(=O)(=O)N2CCCCC2C(=O)O)c1C (stereo not drawn) the results were PDI turbidity 5, Vif inh 55*, Glyco luc inh 1, ERp5 inh 0 and PvdQ acylase -18.
Screening Cc1cc(C(=O)N/N=C/c2ccco2)c2ccccc2n1 returned PDI turbidity -1, Vif inh 11, Glyco luc inh 10, ERp5 inh 3 and PvdQ acylase 1.
For COCCC(=O)N1CCc2ccc(NC(=O)c3ccc(C(F)(F)F)cc3)cc2C1 the results were PDI turbidity 0, Vif inh -7, Glyco luc inh -2, ERp5 inh 0 and PvdQ acylase -6.
Screening COCC(=O)OC/C(O)=C(\C#N)c1nc2ccccc2[nH]1 returned PDI turbidity -4, Vif inh -5, Glyco luc inh 32*, ERp5 inh 11 and PvdQ acylase -9.
CCN1C(=O)c2cccc3c(S(=O)(=O)Nc4ccccn4)ccc1c23 was read as PDI turbidity 9, Vif inh 31, Glyco luc inh 50* and PvdQ acylase -4.
For COc1ccc2nc(C)cc(NCCN3CCOCC3)c2c1 the results were PDI turbidity -1, Vif inh 7, Glyco luc inh 6, ERp5 inh 1 and PvdQ acylase -11.
Screening CCOc1ccc(/C=C2/SC(=O)NC2=S)cc1 returned PDI turbidity 11, Vif inh -9, Glyco luc inh 2 and PvdQ acylase -16.
`CC(=O)Nc1ccc(NC(=O)C2(C)Cc3c(-c4cccc(NC(C)=O)c4)ccnc3O2)cc1` (stereo not drawn) gave PDI turbidity -8, Glyco luc inh 2 and ERp5 inh 9.
`CCCOc1ccc(C(=O)CCC(=O)OCC(=O)Nc2ccc(OCC)cc2)cc1` gave ERp5 inh 0.
For COc1ccc(-c2nn(-c3ccccc3)cc2C(=O)NC(=S)NNC(=O)c2ccncc2)cc1 the results were PDI turbidity 2, Vif inh 60*, Glyco luc inh -5, ERp5 inh -7 and PvdQ acylase -3.
`COC(=O)c1ccc(Oc2coc3cc(OCc4cnn(-c5ccccc5)c4)ccc3c2=O)cc1` gave PDI turbidity -15, Vif inh 142*, Glyco luc inh 3 and PvdQ acylase -10.
COc1ccc(C2CC3(O)NC(=O)C(C#N)(C3C)C2(C#N)C#N)cc1 (stereo not drawn) was read as PDI turbidity -2, Vif inh 66*, Glyco luc inh 1 and ERp5 inh 2.
For O=C(CN(c1ccccc1)S(=O)(=O)c1ccccc1[N+](=O)[O-])N1CCCC1 the results were PDI turbidity -3, Vif inh 15, Glyco luc inh 0, ERp5 inh -3 and PvdQ acylase -14.
For COC(=O)c1c(NC(=O)c2ccoc2C)sc2c1CCC2 the results were PDI turbidity -1, Vif inh -8, Glyco luc inh 1 and PvdQ acylase -3.
`S=C(S)N1CCCC1` gave PDI turbidity -2, Vif inh 75*, Glyco luc inh -2, ERp5 inh -3 and PvdQ acylase 10.
Screening COc1ccccc1Nc1nnc(C)c(=O)[nH]1 returned PDI turbidity -2, Vif inh 73*, Glyco luc inh 2 and PvdQ acylase 3.
Screening O=S(=O)([N-]c1nc2ccccc2nc1-n1cc[n+](Cc2ccccc2)c1)c1ccc(Cl)cc1 returned PDI turbidity -8, Vif inh 3, Glyco luc inh 47*, ERp5 inh 5 and PvdQ acylase -15.
`O=C(c1ccc(CNS(=O)(=O)c2ccccc2)cc1)N1CCN(c2ccccn2)CC1` gave PDI turbidity -5, Vif inh -3, Glyco luc inh -2 and PvdQ acylase -11.
